Source: PubChem (National Center for Advancing Translational Sciences (NCATS))
ALOX12 inh: ALOX12 (human) lipoxygenase inhibition | purified 12hLO, xylenol orange hydroperoxide absorbance | Potency, µM (highest dose often 108 µM), without a hit: top-dose activity change, negative = inhibition, actives largely listed as inhibitors | 1.1% of 580,000 active
Target sequence (P18054 whole entry, looked up): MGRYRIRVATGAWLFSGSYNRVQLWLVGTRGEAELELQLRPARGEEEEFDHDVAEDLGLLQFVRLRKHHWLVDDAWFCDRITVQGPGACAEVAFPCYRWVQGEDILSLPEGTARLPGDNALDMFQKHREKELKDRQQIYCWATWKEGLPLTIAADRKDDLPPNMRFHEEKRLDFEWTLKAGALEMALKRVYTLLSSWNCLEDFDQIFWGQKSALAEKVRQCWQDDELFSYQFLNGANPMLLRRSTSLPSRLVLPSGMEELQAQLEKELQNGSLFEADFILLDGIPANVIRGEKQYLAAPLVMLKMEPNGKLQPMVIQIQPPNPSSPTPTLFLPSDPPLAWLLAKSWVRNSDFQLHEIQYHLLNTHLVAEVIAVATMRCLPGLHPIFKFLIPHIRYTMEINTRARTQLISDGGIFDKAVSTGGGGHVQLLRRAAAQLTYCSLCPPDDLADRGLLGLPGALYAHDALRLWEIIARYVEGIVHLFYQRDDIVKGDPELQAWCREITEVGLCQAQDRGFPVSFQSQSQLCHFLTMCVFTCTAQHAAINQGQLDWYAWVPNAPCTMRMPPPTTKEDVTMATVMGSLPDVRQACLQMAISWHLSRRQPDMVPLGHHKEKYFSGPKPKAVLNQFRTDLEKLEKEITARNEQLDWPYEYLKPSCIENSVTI
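Hydroperoxide product was detected by ferrous iron/xylenol orange as the 573 to 405 nm absorbance ratio. Arachidonic acid at 40 uM (final) was turned over for 30 min at room temperature by 150 nM human 12hLO, pH 7.0 Hepes buffer, after 15 min compound preincubation.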
RORg inh: ROR gamma (mouse) transcription inhibition; Potency, µM (highest dose often 53.6 µM), without a hit: at the highest dose activity change, negative = inhibition, most hits filed as inhibitors; AID 2551; 5.4% of 310,000 active; Drosophila S2 Gal4-RORgamma UAS-luciferase reporter, 20 h; also: nearly all actives have a fitted effect of over 60% in size
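Using a luciferase readout, inhibitors were identified by reduced reporter activity in Drosophila cells coexpressing a copper-inducible Gal4–ROR gamma fusion and UAS-driven Photinus luciferase, incubated 20 hr after 700 uM copper sulfate.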
DT40 TDP1 CPT: growth inhibition of DT40 Tdp1-/-;hTDP1 cells with camptothecin (screen for TDP1 inhibitors). AID 686979. Potency, µM (titrated, usually from 46.2 µM), without a hit: top-dose activity change, negative = growth inhibition, usual class: inhibitors. chicken DT40 Tdp1-/-;hTDP1 cells + 20 nM CPT, ATP luminescence, 48 h. 12% of 420,000 active; also: nearly all actives have a fitted effect of over 55% in size
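Chicken DT40 Tdp1-/- cells complemented with human TDP1, 400 cells/well, exposed to compounds plus 20 nM camptothecin for at least 48 h at 37 C; viability read as ATP content by CellTiter-Glo luminescence.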
VP16 counter: inhibits Gal4-VP16 luciferase reporter, ROR gamma counter-screen; Drosophila S2 Gal4-VP16 UAS-luciferase, luminescence, 20 h; 3.5% of 310,000 active; Potency, µM (top dose mostly 53.6 µM), for inactives: top-dose activity, negative = inhibition, most hits filed as inhibitors;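 also: Gal4-VP16 expression switched on by copper sulfate through the metallothionein promoter; nearly all actives have a fitted effect of over 50% in size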
DT40 TDP1 no CPT: qHTS for Inhibitors of human tyrosyl-DNA phosphodiesterase 1 (TDP1): qHTS in cells in absence of CPT; Potency, µM (titrated, usually from 46.2 µM), inactives show at the top dose activity change, negative = growth inhibition, hits mostly inhibitors; DT40 Tdp1-/- hTDP1 cells, no CPT, ATP luminescence, 48 h; AID 686978, 2013; 15% of 420,000 active; also: nearly all actives have a fitted effect of over 55% in size
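DT40 Tdp1-/-;hTDP1 cells, no CPT (DMSO vehicle only), 400 cells/well; compounds pin-transferred; ≥48 hr, 37 °C; CellTiter-Glo 30 min RT dark, luminescence read.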
ELG1 DNA repair: blocks ELG1-dependent DNA repair in HEK293T cells; HEK293T ELG1-luciferase reporter, luminescence, 16 h; DNA damage induced by 5-fluorouridine; Potency, µM (doses to about 46.1 µM), for inactives: at the highest dose activity change, negative = inhibition, most hits filed as inhibitors; 2.3% of 330,000 active; AID 504467; also: nearly all actives have a fitted effect of over 55% in size
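DMSO vehicle served as the neutral condition. Each well held 2,000 cells given 5-fluorouridine plus compound; after 16 hr at 37 °C/5% CO2, ONE-Glo was added and luciferase measured 30 min later.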
Starred values were filed as active, the others as inactive; u = inconclusive; x = no result given; [ ] = another dose, or the depositor's remark. Compounds with a hit are over-represented: about 15% of the library has one in this group of screens. Calls follow the shape of the dose curve; as a rule, active = well fitted curve in the direction sought with a large enough effect; inconclusive = small, poorly fitted or top-dose-only effect, or another doubt; inactive = no such curve, though single readings can be large; an effect the other way counts as inactive or inconclusive. % is scaled to controls: 0 for no effect and ±100 for the full control effect; potency is read from the fitted curve at half-maximal effect.

SMILES | ALOX12 inh | RORg inh | DT40 TDP1 CPT | VP16 counter | DT40 TDP1 no CPT | ELG1 DNA repair
COc1ccc(CNC(=O)CC[C@H]2CNC(=O)[C@@H]3[C@@H](CCN3Cc3ccc(F)cc3)N2C)cc1 | 7% | x | x | x | x | x
CCNC(=S)N1CCN(c2ccccn2)CC1 | -11% | -40% | 26% | -2% | -23% | 13%
COc1ccc(CN(C)C(=O)CCn2ccc3ccccc32)c(OC)c1 | -7% | x | x | x | x | x
O=C(NCCc1ccccc1)c1cccc2c(-c3cccnc3)coc12 | 21% | x | -18% | x | -25% | x
O=C(Nc1nc(-c2ccc(S(=O)(=O)N3CCCCCC3)cc2)cs1)c1cccs1 | -6% | -10% | u | 3% | 21µM* | 13µM*
COc1ccc(C(=O)Oc2cc(C)ccc2C)cc1I | 2% | x | x | x | x | x
Cc1oc(C(O)c2ccccc2)nc1C(=O)Nc1ccncc1 (configuration not stated) | 13%[176 µM] | x | x | x | x | x
CCOc1ccc(CCNC(=O)c2ccc3nc(N4CCOCC4)sc3c2)cc1OCC | 0% | 20% | u | 16% | u | 23µM*
O=C(Nc1ccc2oc(-c3cccnc3)nc2c1)c1cc([N+](=O)[O-])ccc1Cl | -35% | x | x | x | x | x
Cc1ccc(CN2CCSc3ccc(C(=O)Nc4ccc(C)cc4)cc32)cc1 | u | x | 16µM* | x | 16µM* | x
Cc1ccc(CC(=O)N/N=C/c2ccc(OC(=O)c3ccc([N+](=O)[O-])cc3)cc2)cc1 | -23% | -1% | u | 11% | -27% | -7%
COc1ccc(C(=O)Nc2cccc(C(=O)O)c2)cc1S(=O)(=O)N1CCCC1 | -12% | 15% | 3% | -8% | -2% | -10%
CN(C)CCCOCC1(C)COc2ccc(C(=O)Nc3cccc(Cl)c3)cc2N1 (configuration not stated) | -7%[176 µM] | x | x | x | x | x
COc1ccc(-n2cc(CNCCCn3ccnc3)c(-c3cccc(F)c3)n2)cc1 | u | 11µM* | u | 32µM* | -21% | -3%
CN(CC1CCCO1)S(=O)(=O)c1ccc(C(=O)Nc2nc(-c3ccccn3)cs2)cc1 (configuration not stated) | x | 7.9µM* | 1.5µM* | 11µM* | 1.8µM* | u
CCN(CC)C(=O)CSc1nc2ccc(NC(=O)CSc3nccn3C)cc2s1 | 2% | u | -29% | 3% | 16µM* | 21µM*
COc1ccc(NC(=S)NCCc2c[nH]c3ccccc23)c(OC)c1 | u | 7.9µM* | u | u | u | u
O=C1N[C@@H](Cc2ccccc2)COC(=O)[C@H](Cc2ccc(F)cc2)CC/C=C/C[C@@H]1CC(=O)N(CCO)Cc1ccccc1 | 13% | x | u | x | u | -11%
CC1CCc2c(sc3ncnc(SCC(=O)Nc4ccc(C(=O)O)cc4)c23)C1 (configuration not stated) | -1% | -15% | 2% | -1% | -10% | 0%
COc1ccc(C(=O)N2C(C(=O)N3CCCC3)COC23CCN(C(=O)C2CCC2)CC3)cc1 (configuration not stated) | 47% | x | x | x | x | x
COc1ccc(NC(=O)O/N=C/c2ccc(Br)cc2)cc1 | u | -1% | 3% | -18% | -18% | 16%
CCN(CC)Cc1cnc2c(C(=O)N(C)Cc3ccccc3C)cnn2c1 | 64% | x | x | x | x | x
O=C(CN1CCN(S(=O)(=O)N2CCCCC2)CC1)Nc1ccc(Cl)c(Cl)c1 | -8% | u | u | u | 23µM* | u
CC1(OC(=O)C2CCCC2)C(=O)C=C2C=C(c3ccsc3)N(c3ccccc3)C=C2C1=O (configuration not stated) | 13µM* | -25% | u | -7% | u | -13%
CCC(CNC(=O)c1cc(=O)c2ccccc2o1)c1ccccc1 (configuration not stated) | -4% | x | x | x | x | x
SMILES | ALOX12 inh | RORg inh | DT40 TDP1 CPT | VP16 counter | DT40 TDP1 no CPT | ELG1 DNA repair
Cc1ccc(-c2cn3c(n2)sc2cc(C(=O)NCCCN4CCCCC4)ccc23)cc1 | -18% | x | 1.3µM* | x | 1.3µM* | x
Cc1ccc(-n2nnnc2-c2cnoc2-c2cccc(F)c2)cc1 | u | -29% | 26µM* | u | u | -2%
COc1ccccc1-c1nnc(SCC(=O)NCc2c(C)c(Cl)cc(C(C)C)c2O)o1 | 13% | -37% | 29µM* | -8% | u | u
Fc1ccccc1NC(=S)NC1CCCC1 | u | 11µM* | u | u | 23µM* | -11%
O=C1c2cc(S(=O)(=O)NCCO)ccc2-c2ccc(S(=O)(=O)NCCO)cc21 | u | 22% | 30% | -7% | -17% | -19%
COCCn1c(CN2CCC(C(N)=O)CC2)nc2c1c(=O)n(C)c(=O)n2C | 33% | x | x | x | x | x
CCOc1ncccc1C(=O)N1CCN(C(=O)c2ccccc2)CC1 | -1% | -29% | 8% | 3% | 12% | -8%
O=C(CNc1ccc(OC(F)(F)F)cc1)N1CCNC1=O | 17% | x | x | x | x | x
COc1ccc(/C=C2\Oc3cc(OC(=O)C(C)(C)C)ccc3C2=O)cc1 | -22% | x | x | x | x | x
COC(=O)c1ccc2c(c1)NC(=O)C1CCCN21 (configuration not stated) | x | x | -27% | x | -24% | x
Cn1nc(C(=O)N2CCC(C(=O)Nc3ccc4c(c3)OCO4)CC2)c2ccccc2c1=O | 18% | x | x | x | x | x
COc1cccc(OCc2cc(C(=O)N3CCC(c4ccncc4)CC3)no2)c1 | 11% | -32% | 15µM* | u | 8.2µM* | u
CCCCSc1nnc([C@H](CC(C)C)NC(=O)OC(C)(C)C)o1 | -16% | 1% | 18µM* | 5% | u | -17%
Cc1nc2ccc(NC(=O)CC3CC4CCC3C4)cc2s1 (configuration not stated) | -30% | x | x | x | x | x
CCOc1ccc(N(C(=O)c2snc(C(N)=O)c2N)C(CC)C(=O)NC2CCCC2)cc1 (configuration not stated) | -13% | 14% | -20% | 7% | 12% | 1%
COC(=O)[C@@]12C[C@@H](CC(=O)NCc3cccs3)C(=O)N(Cc3ccco3)C1=CCC(C)(C)C2 | u | x | u | x | 18µM* | x
O=C(Nc1ccnn1C1CCN(Cc2cccc(F)c2F)CC1)c1ccccc1Cl | 93% | x | x | x | x | x
O=C(N/N=C1/CC(c2ccccc2)Oc2ccccc21)C1CC1 (configuration not stated) | 12% | 11µM* | u | -15% | u | 7%
CC(=O)Oc1ccc(/C=C2/Oc3ccccc3C2=O)cc1 | 115% | 2% | -1% | -13% | -22% | u
CCNC(=O)C/C(C)=N/NC(=O)C1CCCCC1 | -11% | 11µM* | -8% | u | -5% | 16%
CSc1ccccc1NC(=O)CN(C)CC(=O)Nc1ccc(Cl)cc1F | -10% | 11µM* | 23µM* | u | u | u
CS(=O)(=O)NCCC(=O)O | 2% | x | x | x | x | x
CCn1c2ccccc2c2cc(C#N)c(N)nc21 | u | x | -7% | x | -3% | x
